Data as given in PubChem BioAssay.
Activity calls are given as the source filed them. The rule behind the calls is not given here.

The compounds below were run against Pantothenate synthetase (Mycobacterium tuberculosis (strain ATCC 25618 / H37Rv)) (UniProt P9WIL5) (assay: Coupled enzyme confirmation of inhibitors against recombinant Mtb PanC (AID 375;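 note: 0% = full reaction with vehicle and 100% = no enzyme background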)). Settings: coupled enzyme assay; at 10 µM, active compounds read high.
Pantothenate synthetase (Mycobacterium tuberculosis (strain ATCC 25618 / H37Rv)), sequence (P9WIL5 whole entry, looked up): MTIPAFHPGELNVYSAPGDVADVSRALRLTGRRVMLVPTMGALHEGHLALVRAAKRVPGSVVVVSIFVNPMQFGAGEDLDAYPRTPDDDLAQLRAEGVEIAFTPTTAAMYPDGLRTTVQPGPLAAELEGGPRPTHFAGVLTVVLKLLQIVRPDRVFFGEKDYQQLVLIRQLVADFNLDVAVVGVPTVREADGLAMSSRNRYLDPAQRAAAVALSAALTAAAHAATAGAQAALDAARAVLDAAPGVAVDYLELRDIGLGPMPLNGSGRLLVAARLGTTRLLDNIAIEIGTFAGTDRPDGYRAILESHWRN

Structure (SMILES)	inhibition
CC1CCC(NC(=O)Cn2ncc3ccccc32)CC1 (configuration not stated)	0% (inactive)
Cc1cc2cc(CN(CCCN3CCOCC3)C(=O)NC3CCCCC3)c(=O)[nH]c2cc1C	2% (inactive)
NC(=O)C1(N2CCCCC2)CCN(C2CC(=O)N(Cc3cccs3)C2=O)CC1 (configuration not stated)	0% (inactive)
CC(Cc1ccc(O)c(O)c1)C(C)Cc1ccc(O)c(O)c1 (configuration not stated)	0% (inactive)
COc1ccc(CCN2C(=O)CC(N3CCOCC3)C2=O)cc1 (configuration not stated)	0% (inactive)
COC(=O)c1cnn2c(C(F)(F)F)cc(-c3ccco3)nc12	0% (inactive)
CCN(CC)S(=O)(=O)c1cccc2c(N(C)C)cccc12	0% (inactive)
COc1ccccc1OCC(=O)Nc1ccc(S(=O)(=O)Nc2nc(C)cc(C)n2)cc1	1% (inactive)
CCc1ccccc1N=C1SCC(=O)N1C	0% (inactive)
CNC(=O)CSc1nnc(-c2cc3c(C)nn(-c4ccccc4)c3s2)n1C	2% (inactive)
Cc1cc(NS(=O)(=O)c2ccc(NC(=O)COc3ccc(Cl)cc3)cc2)no1	9% (inactive)
COc1ccc(N2CCN(Cc3nc4c(c(=O)[nH]c(=O)n4C)n3CC(C)=O)CC2)cc1	0% (inactive)
N#C/C(=C\c1ccc(O)c(O)c1)C(=O)NCCCc1ccccc1	0% (inactive)
CCOc1ccc(N2CC(C(=O)Nc3ccc(F)cc3F)CC2=O)cc1 (configuration not stated)	6% (inactive)
CCOC(=O)c1c(C)oc2c1c1c(c3ccccc32)OCN(Cc2cccnc2)C1	6% (inactive)
Nc1nnn(Cc2ccccc2)n1	0% (inactive)
CC(C)OC(=O)c1ccc(OC(=O)c2cccnc2)cc1	0% (inactive)
